{"source": "PubChem BioAssay AID1645855", "about": "(Buhrlage Lab, Dana-Farber Cancer Institute and Novartis …, 2021)", "note": "Hit rate of the full screen: of about 47,000 compounds, about 3,100 (6.6%) were called active. Cut-off read from the data, not from the text of the source: active = inhibition above about 30%; inactive = the rest. The sample as a whole holds a higher share of actives than the screen did.", "data": [{"biological_target": "Ubiquitin carboxyl-terminal hydrolase 17-like protein 5 (Homo sapiens) (UniProt A8MUK1)", "sequence (A8MUK1 whole entry, looked up)": "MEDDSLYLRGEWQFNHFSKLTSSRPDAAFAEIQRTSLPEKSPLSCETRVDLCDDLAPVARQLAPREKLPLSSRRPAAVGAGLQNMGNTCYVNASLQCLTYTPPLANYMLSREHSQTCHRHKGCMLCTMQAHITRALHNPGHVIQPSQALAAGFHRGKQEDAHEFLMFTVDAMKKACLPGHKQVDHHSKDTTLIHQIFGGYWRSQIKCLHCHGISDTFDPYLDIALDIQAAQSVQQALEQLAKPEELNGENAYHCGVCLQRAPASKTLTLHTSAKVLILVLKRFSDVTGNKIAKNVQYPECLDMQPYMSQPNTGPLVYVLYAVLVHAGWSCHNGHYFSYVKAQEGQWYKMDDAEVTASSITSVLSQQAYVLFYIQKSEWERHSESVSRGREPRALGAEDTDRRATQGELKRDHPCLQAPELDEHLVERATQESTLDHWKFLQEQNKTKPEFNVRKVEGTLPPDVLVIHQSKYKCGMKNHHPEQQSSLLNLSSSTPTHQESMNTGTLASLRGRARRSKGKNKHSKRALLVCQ", "experiment": "blocks human USP17 ubiquitin-rhodamine cleavage (AID 1645855)", "details": "purified USP17, Ub-rhodamine cleavage fluorescence, 3 h; at 50 µM; active compounds read high", "values": [{"smiles": "COCCN1C[C@H]2COc3cc(OC)ccc3[C@H]2N(C(=O)c2ccc(F)cc2)CCC1=O", "inhibition": "0.764% (inactive)"}, {"smiles": "O=C(c1ccc(OC2CCN(C(=O)C3CCC3)CC2)nc1)N1CCOCC1", "inhibition": "-14.4% (inactive)"}, {"smiles": "O=c1c2ccccc2c(-c2nc(-c3ccncc3)no2)cn1-c1ccc(F)cc1", "inhibition": "37.7% (active)"}, {"smiles": "CSc1cccc(NC(=O)COc2ccc(C(=O)c3ccccc3)cc2)c1", "inhibition": "12.9% (inactive)"}, {"smiles": "COCCCN1CC(=O)N2C(c3cccc([N+](=O)[O-])c3)c3[nH]c4ccccc4c3C[C@@H]2C1=O", "note": "(stereo partly specified)", "inhibition": "-12.6% (inactive)"}, {"smiles": "CCNC(=O)c1cccc(Nc2c(-c3ccc(Cl)cc3)nc3cnccn23)c1", "inhibition": "-21.3% (inactive)"}, {"smiles": "Cc1ccccc1Nc1nc(N)nc(CN2CCCC2c2cccn2C)n1", "note": "(stereo unspecified)", "inhibition": "-130% (inactive)"}, {"smiles": "COc1cnc(CSc2nccc(C)n2)cc1OCC(=O)Nc1ccc(C)cc1C", "inhibition": "2.43% (inactive)"}, {"smiles": "O=S(=O)(c1ccccc1F)N1CCCn2nnc(COCC3CC3)c2C1", "inhibition": "0.743% (inactive)"}, {"smiles": "O=C(NCc1ccccc1)c1nc[nH]c1C(=O)NCc1cccc(C(F)(F)F)c1", "inhibition": "-0.00262% (inactive)"}, {"smiles": "O=C(Cc1c(Cl)cccc1Cl)NCc1cccc(C(F)(F)F)c1", "inhibition": "34.4% (active)"}, {"smiles": "COc1ccc(CC(=O)Nc2cnc(-c3ccccc3)nc2)cc1", "inhibition": "2.89% (inactive)"}, {"smiles": "Cc1nc(-c2cccc(S(=O)(=O)Nc3ccccc3C)c2)no1", "inhibition": "-1.13% (inactive)"}, {"smiles": "COc1ccc(-c2cnc(SCCNC(=O)c3cccc(F)c3)[nH]2)cc1", "inhibition": "-3.6% (inactive)"}, {"smiles": "Cc1cc(C)n2nc(CN(Cc3ccccc3)C(=O)c3ccccc3)nc2n1", "inhibition": "-5.53% (inactive)"}, {"smiles": "COc1cccc(NS(=O)(=O)c2ccc(-c3coc(C)n3)cc2)c1", "inhibition": "0.103% (inactive)"}, {"smiles": "Cc1ccc(CN2C(=O)CS(=O)(=O)C(C)C2=O)cc1", "note": "(stereo unspecified)", "inhibition": "0.155% (inactive)"}, {"smiles": "COCCNC(=O)C(Cc1ccccc1)N1Cc2ccccc2C1=O", "note": "(stereo unspecified)", "inhibition": "4.85% (inactive)"}, {"smiles": "CC(=O)N1CC[C@H]2COC(=O)N(Cc3ccccc3)[C@@H]2C1", "inhibition": "5.56% (inactive)"}, {"smiles": "O=C(Cc1ccc(F)cc1)Nc1ccccc1Cc1ccccc1", "inhibition": "27.4% (inactive)"}, {"smiles": "COc1cc(Cn2cnc3c([nH]c4ccc(Br)cc43)c2=O)cc(OC)c1", "inhibition": "26% (inactive)"}, {"smiles": "CCCSc1nc(NCC2CCCO2)c2c3c(sc2n1)COC(C)(C)C3", "note": "(stereo unspecified)", "inhibition": "-37.2% (inactive)"}, {"smiles": "O=C(CNc1ccc(OC2CCCC2)cc1)N1CCNC1=O", "inhibition": "11.8% (inactive)"}, {"smiles": "Cc1cccc(-n2cc(-c3ccccc3)c3c(N(C)C)ncnc32)c1", "inhibition": "2.77% (inactive)"}, {"smiles": "CC1=C(C(=O)Nc2ccccc2)C(c2cccs2)n2ncnc2N1", "note": "(stereo unspecified)", "inhibition": "-10.9% (inactive)"}, {"smiles": "CC(=O)N1c2ncnn2C(c2ccc(Cl)cc2)CC1c1ccc(Cl)cc1", "note": "(stereo unspecified)", "inhibition": "-2.75% (inactive)"}, {"smiles": "O=C(CSc1cn[nH]n1)Nc1ccc(F)c(Cl)c1", "inhibition": "0.831% (inactive)"}, {"smiles": "CC(=O)c1ccc(NC(=O)C(C)Sc2nnc(COc3ccc(C)cc3)n2Cc2ccccc2)cc1", "note": "(stereo unspecified)", "inhibition": "7.66% (inactive)"}, {"smiles": "CC(=O)N1CCN(c2cc(N3CCCCC3)nc(C)n2)CC1", "inhibition": "-36.6% (inactive)"}, {"smiles": "CCC(C(=O)Nc1ccc(-c2cn3cccnc3n2)cc1)c1ccccc1", "note": "(stereo unspecified)", "inhibition": "45.8% (active)"}, {"smiles": "CC(C)N1CCN(C(=O)Cn2c(=O)n(-c3ccccc3)c3ncccc32)CC1", "inhibition": "-9.73% (inactive)"}, {"smiles": "Cc1csc(C2(NC(=O)Cc3cc(C)on3)CCCC2)n1", "inhibition": "31.4% (active)"}, {"smiles": "COc1cccc(Cc2cncc(C(=O)N3CCNC(=O)C3)c2)c1", "inhibition": "6.62% (inactive)"}, {"smiles": "Cc1ccc(NC(=O)NCc2nnnn2-c2ccccc2)cc1C", "inhibition": "-3.49% (inactive)"}, {"smiles": "O=C(COC(=O)C1CCN(S(=O)(=O)c2c(Cl)cccc2Cl)CC1)Nc1ccc2c(c1)CCC2", "inhibition": "0.533% (inactive)"}, {"smiles": "COc1ccccc1Cc1cnc(C2CCCN(C(=O)c3ccnc(C)n3)C2)o1", "note": "(stereo unspecified)", "inhibition": "-2.9% (inactive)"}, {"smiles": "COc1ccc(CCC(=O)Nc2ccc3nc(N4CCOCC4)cc(C)c3c2)cc1", "inhibition": "33.3% (active)"}, {"smiles": "COc1ccc(NC(=O)c2sc(N3CCOCC3)nc2-c2ccccc2)c(OC)c1", "inhibition": "52.7% (active)"}, {"smiles": "COc1ccc(-c2cc(C(=O)N3CCCC3c3cc(C)on3)no2)cc1", "note": "(stereo unspecified)", "inhibition": "0.23% (inactive)"}, {"smiles": "COc1cc(Cl)c(NC(=O)c2cc(-c3ccccn3)n[nH]2)c(OC)c1", "inhibition": "47.4% (active)"}, {"smiles": "COC(=O)c1cc2c(ccn2C)n1CC(=O)N1CCN(Cc2ccc3c(c2)OCO3)CC1", "inhibition": "-63.5% (inactive)"}, {"smiles": "CC(=O)CSc1nnc(-c2ccccc2Br)o1", "inhibition": "2.6% (inactive)"}, {"smiles": "O=C(O)COc1ccccc1C(c1c[nH]c2ccccc12)c1c[nH]c2ccccc12", "inhibition": "-15.6% (inactive)"}, {"smiles": "Cc1cc(=O)oc2c(C)c(OC(C)C(=O)NCc3ccncc3)ccc12", "note": "(stereo unspecified)", "inhibition": "-11.3% (inactive)"}, {"smiles": "COc1cccc(C(=O)N2CCC(c3nc4ccncc4n3C)C2)c1", "note": "(stereo unspecified)", "inhibition": "10% (inactive)"}, {"smiles": "O=C(c1cccnc1)N1CCN(c2cc(-c3ccccc3)[nH]n2)CC1", "inhibition": "-26.3% (inactive)"}, {"smiles": "CC1CCCN(C(=O)c2cc(S(=O)(=O)N3CCCCC3)ccc2Cl)C1", "note": "(stereo unspecified)", "inhibition": "-1.66% (inactive)"}, {"smiles": "Cc1ccnc(Nc2nc(-c3ccccc3)c3cc(Cl)ccc3n2)n1", "inhibition": "91.1% (active)"}, {"smiles": "CCc1nc2ccc(C(=O)Nc3nc(-c4ccc5c(c4)CCN5C(=O)c4ccc(C)cc4)c(C)s3)cc2nc1CC", "inhibition": "-24.7% (inactive)"}, {"smiles": "CC(C)(C)CC(=O)N1CCc2cc(-c3csc(NC(=O)c4ccccn4)n3)ccc21", "inhibition": "2.12% (inactive)"}, {"smiles": "CC(C)C(=O)Nc1nc2ccc(CCC(=O)Nc3ccc(F)cc3)cc2s1", "inhibition": "43.6% (active)"}, {"smiles": "Cc1cccc(CNC(=O)C2CCN(c3cnc4nccnc4c3)CC2)c1", "inhibition": "-128% (inactive)"}, {"smiles": "CSc1nccc(-c2ccc(F)cc2)c1C#N", "inhibition": "82.5% (active)"}, {"smiles": "O=S(=O)(NCc1nc2cccnc2n1C1CC1)c1ccccc1F", "inhibition": "9.68% (inactive)"}, {"smiles": "CCn1cc(CN2C[C@@H](O)[C@H](NC(=O)c3ccccn3)C2)c(C)n1", "inhibition": "12.4% (inactive)"}, {"smiles": "Cc1c(-c2nn3c(-c4ccco4)nnc3s2)cccc1[N+](=O)[O-]", "inhibition": "67.4% (active)"}, {"smiles": "COC(=O)COc1cccc2c(=O)n(CC(=O)N3CCc4ccccc43)ccc12", "inhibition": "35.8% (active)"}, {"smiles": "O=C(NCc1ccc2c(c1)OCO2)c1ccc(CS(=O)c2ccc(Cl)cc2)o1", "note": "(stereo unspecified)", "inhibition": "-0.0116% (inactive)"}, {"smiles": "CN(C)CCO[C@H]1CN(C(=O)c2cccnc2)[C@@H]2CCCO[C@H]12", "inhibition": "-13.9% (inactive)"}, {"smiles": "CC1=N[C@@]2(CC[C@@H]3CN(C(=O)Nc4ccccc4C)C[C@@H]32)C(=O)N1CC1CC1", "inhibition": "-23.9% (inactive)"}, {"smiles": "O=C(COC(=O)c1ccc(F)c(S(=O)(=O)N2CCOCC2)c1)NCc1ccc2c(c1)OCO2", "inhibition": "16.1% (inactive)"}, {"smiles": "CC(CCc1ccccc1)NC(=O)COC(=O)c1ccc2[nH]c3c(c2c1)CCCC3", "note": "(stereo unspecified)", "inhibition": "15.2% (inactive)"}, {"smiles": "CNC(=O)C1CCN(c2nc3ccc(-c4ccccc4F)nc3s2)CC1", "inhibition": "15.7% (inactive)"}, {"smiles": "Cc1c(Cl)cccc1NC(=O)C(=O)c1cn(CC(=O)N2CCOCC2)c2ccccc12", "inhibition": "-0.359% (inactive)"}, {"smiles": "Cc1nn(-c2ccc(F)cc2F)c2c1C(C(=O)c1ccc3c(c1)OCO3)CC(=O)N2", "note": "(stereo unspecified)", "inhibition": "9.19% (inactive)"}, {"smiles": "COc1cccc(CNC(=O)c2ccc(-c3cncnc3)nc2)c1", "inhibition": "-9.04% (inactive)"}, {"smiles": "Cc1ccn2c(NCCc3ccccc3)c(-c3ccc(O)cc3)nc2c1", "inhibition": "20.5% (inactive)"}, {"smiles": "CCN1[C@H]2CCN(C(=O)C3(C#N)CC3)CC[C@@H]2Oc2ccccc2S1(=O)=O", "inhibition": "-12.7% (inactive)"}, {"smiles": "Cc1ccc(S(=O)(=O)N2C(=O)CCC2C(=O)N2CCCC2)cc1C", "note": "(stereo unspecified)", "inhibition": "-4.46% (inactive)"}, {"smiles": "O=C1C(O)=C(c2ccc(O)c(O)c2)C(=O)C(O)=C1c1ccccc1", "inhibition": "57.3% (active)"}, {"smiles": "Cc1ccc(-c2nc3c4c(C)c(C)n(-c5cccnc5)c4ncn3n2)cc1", "inhibition": "17% (inactive)"}, {"smiles": "Cc1nc(SCC(=O)Nc2cc(Cl)cc(Cl)c2)c2oc3ccccc3c2n1", "inhibition": "-0.843% (inactive)"}, {"smiles": "NC(=O)c1c(NC(=O)c2ccccc2Oc2ccccc2)sc2c1CCN(Cc1ccccc1)C2", "inhibition": "30.4% (active)"}, {"smiles": "O=C(CN1CCC(c2nc(-c3ccccc3)no2)CC1)Nc1ccccc1", "inhibition": "-26.4% (inactive)"}, {"smiles": "COc1ccc(CNC(=O)CSc2nnc3c4ccccc4nc(-c4ccco4)n23)cc1", "inhibition": "-17% (inactive)"}, {"smiles": "Fc1cccc(Nc2nc(-c3ccncc3)nc3c2CCC3)c1", "inhibition": "48.8% (active)"}, {"smiles": "COc1ccc2[nH]c(C)c(CCNC(=O)c3cccs3)c2c1", "inhibition": "0.591% (inactive)"}, {"smiles": "C/C=C(\\Cl)C1=CC(=O)[C@]23C[C@H]2[C@@]2(C)CO[C@@]1(O)[C@@]3(O)O2", "inhibition": "68.6% (active)"}, {"smiles": "COc1ccc(F)cc1-c1ccccc1CC1CNCCNC1=O", "note": "(stereo unspecified)", "inhibition": "-14.6% (inactive)"}, {"smiles": "CCN1C[C@@]23CN(C(=O)c4ccc(OC)cc4)C[C@@H](C[C@@H]2S1(=O)=O)O3", "inhibition": "0.859% (inactive)"}, {"smiles": "CCc1nnc(NC(=O)C2CCN(C(=O)c3ccc(F)cc3)CC2)s1", "inhibition": "5.9% (inactive)"}, {"smiles": "Cc1ccc(NCc2cc3c(C)nn(-c4ccccc4)c3[nH]c2=O)cc1C", "inhibition": "-32.1% (inactive)"}, {"smiles": "O=C(Nc1ccc2cn[nH]c2c1)c1cnn(-c2ccccc2)n1", "inhibition": "38.2% (active)"}, {"smiles": "O=c1c2[nH]c3ccc(F)cc3c2ncn1CCN1CCCC1", "inhibition": "6.33% (inactive)"}, {"smiles": "COc1ccc(-c2nc(N(Cc3ccccc3)C(=O)CN3CCOCC3)sc2C)cc1", "inhibition": "-13.9% (inactive)"}, {"smiles": "Cc1ccccc1CNC(=O)c1sc2ncnc(N3CCCC3)c2c1C", "inhibition": "-0.361% (inactive)"}]}]}
